The test system of assay [1] is Sodium/Iodide Symporter (NIS), SLC5A5 (gene 6528). Put plainly: CPHEA_Stoker_NIS_Inhibition_RAIU: CPHEA's Radioactive Iodide Uptake (RAIU) Assay for Sodium/Iodide Symporter (NIS) Inhibition, Stoker and Laws Labs (AID 2283841). The method, boiled down: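 Iodide uptake through human NIS is measured in an engineered HEK293T line. Cells take up 125I (329pM final) for 2 hours at room temperature alongside chemicals at 0.001–100uM. Retained radioactivity is counted, and the signal is expressed against DMSO controls.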

Assay [2] in a line: CPHEA_Stoker_NIS_Cytotoxicity: Cytotoxicity Assessment for CPHEA's Radioactive Iodide Uptake (RAIU) Assay for Sodium/Iodide Symporter (NIS) Inhibition, Stoker and Laws Labs (AID 2283897).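 As to AC50: active means loss of ATP signal versus DMSO meaning cytotoxicity.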 The method, boiled down: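 ATP luminescence (Cell Titer Glo) measured viability, with loss of signal normalized to DMSO controls. Cells: hNIS-HEK293T-EPA, seeded 40 hours prior. Dosing: 0.001–100uM, 2 hours, room temperature, uptake buffer pH 7.4.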

Assay [3] in a line: CEETOX_H295R_11DCORT_noMTC: CeeTox H295R High-throughput Steroidogenesis Assay for 11-Deoxycortisol (11DCORT), maximum tolerated concentration (MTC) filtered results only (AID 2283911; active = hit-call score of the fitted dose curve at least 0.9, where 1 is the maximum; inactive = score below 0.9). To be noted: actives raise or lower the signal. The method, boiled down: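 Forskolin-primed (10 uM, 48 h) H295R adrenal cells are dosed for 48 h at 0.1% DMSO; medium 11-deoxycortisol is quantified by LC-MS/MS against a 7-point standard curve, with activity fitted in both directions versus DMSO.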

Assay [4] can be described thus: CEETOX_H295R_OHPREG_noMTC: CeeTox H295R High-throughput Steroidogenesis Assay for OH-Pregnenolone (OHPREG), maximum tolerated concentration (MTC) filtered results only (AID 2283912; active = hit-call score of the fitted dose curve at least 0.9, where 1 is the maximum; inactive = score below 0.9). To be noted: actives raise or lower the signal. The method, boiled down: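 H295R cells prestimulated 48 h with 10 uM forskolin, then exposed 48 h to compound (0.1% DMSO). 17alpha-hydroxypregnenolone in medium measured by MTBE extraction and HPLC-MS/MS; bidirectional fit vs DMSO, concentrations not MTT/MTC-filtered.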

The nature of assay [5]: CEETOX_H295R_OHPROG_noMTC: CeeTox H295R High-throughput Steroidogenesis Assay for OH-Progesterone (OHPROG), maximum tolerated concentration (MTC) filtered results only (AID 2283914; active = hit-call score of the fitted dose curve at least 0.9, where 1 is the maximum; inactive = score below 0.9). To be noted: actives raise or lower the signal. The method, boiled down:
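H295R cells prestimulated 48 h with 10 uM forskolin, then exposed 48 h to chemical (0.1% DMSO final). 17alpha-hydroxyprogesterone in medium quantified by HPLC-MS/MS after MTBE extraction; bidirectional fitting versus DMSO, concentrations not MTC-filtered.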

A short description of assay [6]: CEETOX_H295R_CORTISOL_noMTC: CeeTox H295R High-throughput Steroidogenesis Assay for Cortisol, maximum tolerated concentration (MTC) filtered results only (AID 2283916; active = hit-call score of the fitted dose curve at least 0.9, where 1 is the maximum; inactive = score below 0.9). To be noted: actives raise or lower the signal. The method, boiled down: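 H295R human adrenal cells prestimulated 48 h with 10 uM forskolin, then exposed 48 h to chemical in 0.1% DMSO; cortisol in medium quantified by HPLC-MS/MS; bidirectional fit vs DMSO baseline, concentrations not MTT-filtered for MTC.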

The nature of assay [7]: CEETOX_H295R_CORTIC_noMTC: CeeTox H295R High-throughput Steroidogenesis Assay for Corticosterone (CORTIC), maximum tolerated concentration (MTC) filtered results only (AID 2283917; active = hit-call score of the fitted dose curve at least 0.9, where 1 is the maximum; inactive = score below 0.9). The settings on record: actives raise or lower the signal. The method, then:
(§1) CEETOX_H295R is a cell-based, multiplexed-readout assay that uses H295R, a human adrenal gland cell line, with measurements taken at 48 hours after chemical dosing in a 96-well plate.CEETOX_H295R_CORTIC_noMTC is one of 12 assay component(s) measured or calculated from the CEETOX_H295R assay (11 hormones and 1 viability assay). It is designed to make measurements of hormone induction, a form of inducible reporter, as detected with absorbance signals by HPLC-MS-MS technology. The concentrations for these components have not been pre-filtered for the maximum tolerated concentration (MTC) based on the MTT assay (_noMTC).Data from the assay component CEETOX_H295R_CORTIC_noMTC was analyzed into 1 assay endpoint. This assay endpoint, CEETOX_H295R_CORTIC_noMTC, was analyzed with bidirectional fitting relative to DMSO as the negative control and baseline of activity. Using a type of inducible reporter, gain or loss-of-signal activity using HPLC-MS-MS was used to understand synthesis of Corticosterone in H295R cell line at 48hr of chemical exposure, without filtering concentrations for maximum tolerated concentration (MTC). To generalize the intended target to other relatable targets, this assay endpoint is annotated to the steroid hormone intended target family, where the subfamily is glucocorticoids.
(§2) Cell culture and media preparation procedures were conducted in accordance with OECD Test No. 456 guidelines, with minor modifications. H295R cells (ATCC CRL-2128) were expanded for 5 passages and frozen in batches in liquid nitrogen. Prior to the steroidogenesis assay, H295R cells were thawed and passed at least 4 times. The maximum passage was 10. Cells were maintained in a 1:1 mixture of DMEM/F12 supplemented with 5ml/L ITS+ Premix (BD Bioscience) and 12.5 ml/L Nu-Serum (BD Bioscience). After seeding cells into 96-well plates at 50-60% confluency, cells were allowed to adhere overnight. Prior to chemical testing, culture medium was replaced with 175 uL medium containing 10 uM forskolin to stimulate steroidogenesis for 48 hours. Following prestimulation, forskolin medium was replaced with medium containing test chemical solubilized in DMSO (ensuring a final concentration of 0.1% DMSO). […] For steroid quantification, media samples were shipped to OpAns, LLC (Durham, NC) on dry ice, and samples were thawed to room temperature prior to liquid-liquid extraction. […] Steroid hormones were separated by HPLC, eluted using a reverse phase C18 gradient with electrospray positive ionization, followed by quantification by tandem mass spectrometry (MS/MS). Data were acquired on a MassHunter Workstation Acquisition version B03.01 (Agilent Technologies, Inc.) and processed using MassHunter Quantitative Analysis for QQQ. Accuracy was determined for each hormone analyte from 3 standards to determine upper and lower limits of quantification (ULOQ and LLOQ, respectively) using a 7-point standard curve. Precision and accuracy of the extraction and quantification methods were calculated as the percent relative standard deviation (%RSD) of the spiked standards and percent spiked standard recovered, respectively. The goal was to achieve 100% accuracy (i.e., recover all spiked-in standard at quantification with minimal loss during run time) and good precision (i.e., have %RSD <15% to ensure reproducibility). Test medium was removed following chemical exposure, and cell viability was evaluated in the same wells by MTT. […]

Assay [8] is described as follows: CEETOX_H295R_DOC_noMTC: CeeTox H295R High-throughput Steroidogenesis Assay for DOC, maximum tolerated concentration (MTC) filtered results only (AID 2283918; active = hit-call score of the fitted dose curve at least 0.9, where 1 is the maximum; inactive = score below 0.9). The settings on record: actives raise or lower the signal. The method, then: as §1, with “plate.CEETOX_H295R_DOC_noMTC” for “plate.CEETOX_H295R_CORTIC_noMTC”, “CEETOX_H295R_DOC_noMTC” for “CEETOX_H295R_CORTIC_noMTC”, “CEETOX_H295R_DOC_noMTC,” for “CEETOX_H295R_CORTIC_noMTC,”, “11-Deoxycorticosterone” for “Corticosterone”
as §2, with “nitrogen.” for “nitrogen. Prior to the steroidogenesis assay, H295R cells were thawed and passed at least 4 times. The maximum passage was 10. Cells were maintained in a 1:1 mixture of DMEM/F12 supplemented with 5ml/L ITS+ Premix (BD Bioscience) and 12.5 ml/L Nu-Serum (BD Bioscience). After seeding cells into 96-well plates at 50-60% confluency, cells were allowed to adhere overnight. Prior to chemical testing, culture medium was replaced with 175 uL medium containing 10 uM forskolin to stimulate steroidogenesis for 48 hours. Following prestimulation, forskolin medium was replaced with medium containing test chemical solubilized in DMSO (ensuring a final concentration of 0.1% DMSO).”

The nature of assay [9]: CEETOX_H295R_PROG_noMTC: CeeTox H295R High-throughput Steroidogenesis Assay for Progesterone (PROG), maximum tolerated concentration (MTC) filtered results only (AID 2283920; active = hit-call score of the fitted dose curve at least 0.9, where 1 is the maximum; inactive = score below 0.9). To be noted: actives raise or lower the signal. The method, then:
as §1, with “plate.CEETOX_H295R_PROG_noMTC” for “plate.CEETOX_H295R_CORTIC_noMTC”, “CEETOX_H295R_PROG_noMTC” for “CEETOX_H295R_CORTIC_noMTC”, “CEETOX_H295R_PROG_noMTC,” for “CEETOX_H295R_CORTIC_noMTC,”, “Progesterone” for “Corticosterone”, “progestagens.” for “glucocorticoids.”
as §2

Assay [10] in a line: CEETOX_H295R_ESTRADIOL_noMTC: CeeTox H295R High-throughput Steroidogenesis Assay for Estradiol, maximum tolerated concentration (MTC) filtered results only (AID 2283919; active = hit-call score of the fitted dose curve at least 0.9, where 1 is the maximum; inactive = score below 0.9). To be noted: actives raise or lower the signal. The method, boiled down:
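H295R human adrenal cells pre-stimulated 48 h with 10 uM forskolin, then exposed 48 h to chemical (0.1% DMSO final). Estradiol in medium measured by HPLC-MS/MS after MTBE extraction and dansyl derivatization; bidirectional fit versus DMSO, concentrations not MTT-filtered.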

Records with an inconclusive call do not appear. Active and inactive are the calls of the source. The calls were made as follows, unless noted: active = hit-call score of the fitted dose curve at least 0.9, where 1 is the maximum; inconclusive = response in the unintended direction; inactive = score below 0.9.

Take `CCCCOC(=O)c1ccccc1C(=O)OCc1ccccc1`: the result in [1], in [2], in assay [3], in assay [4], in assay [5] and in [6] was inactive. Further, the call in assay [7], in assay [8] and in assay [9] was inactive.

The term AC50 denotes the concentration at which the activity in the assay is half-maximal. As for `CCC[CH2][Sn]([Cl])([CH2]CCC)[CH2]CCC`, the AC50 was 8.22 µM (active) in [1] and 3.44 µM (active) in assay [2].

`Cc1cc(N=Nc2ccccc2C)ccc1N`: the result in [1] and in assay [2] was inactive.

With `CC(C)COC(=O)c1ccccc1C(=O)OCC(C)C`, the outcome in [2], in [3], in assay [4], in assay [5], in [6] and in assay [7] was inactive. The call in [8], in assay [10] and in assay [9] was inactive.

On to `Clc1ccc(C(c2ccc(Cl)cc2)C(Cl)(Cl)Cl)cc1`, for which the result in assay [2] was inactive.

As for `CCCCCCCCn1sccc1=O`, the result in assay [1] and in assay [2] was inactive.

Consider `O=[N+]([O-])C(Br)(CO)CO`, for which, in [2], the result was inactive.

Turning to `CC(C)(C)C(O)(CCc1ccc(Cl)cc1)Cn1cncn1` (configuration not stated), in assay [2], the result was inactive.

As for `Nc1ccc(Cl)cc1N`, in [1], the AC50 was 50 µM (active). For the same compound, the outcome in assay [2] was inactive.

Turning to `COP(=S)(OC)SCN1C(=O)c2ccccc2C1=O`, the outcome in assay [2] was inactive.

Consider `Cc1cccc(N)c1N`, for which the result in [1] and in [2] was inactive.

`Brc1ccc(Oc2ccccc2)cc1`: the result in assay [1], in assay [2], in assay [3], in assay [4], in assay [5] and in assay [6] was inactive. Also, the compound was classed as inactive in [7] and in [9].

Take `Oc1ccc2ccc3cccc4ccc1c2c34`: the outcome in [1] and in assay [2] was inactive.

On to `CCC(C)c1ccc(O)cc1` (configuration not stated), for which the outcome in assay [1] and in [2] was inactive.

Regarding `C=CCc1ccc2c(c1)OCO2`, the result in assay [3], in [4], in assay [5], in [6], in [7] and in [8] was inactive. In addition, the compound was called inactive in assay [9].

`ClC1=C(Cl)[C@]2(Cl)[C@H]3[C@H]([C@@H]4C=C[C@H]3C4)[C@@]1(Cl)C2(Cl)Cl`: the outcome in assay [1] and in assay [2] was inactive.

For the compound `CCOC(=O)[C@]1(c2ccccc2)Oc2ccccc2[C@@H]1N`, the result in [1] was inactive. The AC50 in assay [2] is 1.38 µM (active).

Turning to `[Cl-].[Cl-].[Hg+2]`, the AC50 in [1] is 7.02 µM (active); in assay [2], 39.4 µM (active).

For `CCNS(=O)(=O)C(F)(F)C(F)(F)C(F)(F)C(F)(F)C(F)(F)C(F)(F)C(F)(F)C(F)(F)F`, the result in assay [1] and in assay [2] was inactive.

In the case of `CC(C)(O)c1cnn2c(-c3ccc(F)c(-c4c(F)cccc4C#N)c3)cnc2n1`, the outcome in assay [1] and in assay [2] was inactive.

Take `ClC1=C(Cl)C2(Cl)C3C(Cl)C=CC3C1(Cl)C2(Cl)Cl` (configuration not stated): the result in assay [1] and in assay [2] was inactive.

As to `c1ccc2c(c1)oc1ccccc12`, the result in assay [1] and in [2] was inactive.

Regarding `CCCCCOC(=O)c1ccccc1C(=O)OCCCCC`, the result in [2], in assay [3], in assay [4], in [5], in assay [6] and in assay [7] was inactive. Besides, the call in assay [8], in [10] and in assay [9] was inactive.

Turning to `CN(C)c1ccc(C(=O)c2ccc(N(C)C)cc2)cc1`, the result in assay [1] and in [2] was inactive.

Take `CC(C)(OOC(C)(C)c1ccccc1)c1ccccc1`: the outcome in assay [1] and in assay [2] was inactive.

As to `Clc1ccc(C(c2ccc(Cl)cc2)C(Cl)Cl)cc1`, the result in [1] and in assay [2] was inactive.

Regarding `O=[N+]([O-])c1ccc(Oc2ccc(Cl)cc2Cl)cc1`, the result in [1] and in [2] was inactive.

Source of the values: PubChem BioAssay (EPA / NIEHS).
